Vaccinia pol inh: vaccinia E9 polymerase processive synthesis inhibition. in vitro processive DNA synthesis, absorbance read-out; stronger effect = lower value. normalized absorbance, % (concentration not given with the values). 46,000 tested, 0.94% active; in the data active = normalized absorbance mostly below about 85%, no sharp cut-off; inactive = mostly above about 86%
Hits are given with their value; n = inactive. The sample as a whole holds a higher share of hits than the screen did.

SMILES	Vaccinia pol inh
Cc1cc(SCC(=O)Nc2ccccc2)c2ccccc2n1	n
Cc1ccc(-n2c(SCc3ccccc3)nnc2-c2cccnc2)cc1Cl	n
c1ccc(CCNc2cc(-c3ccccc3)nc3nncn23)cc1	n
O=C1C=CC(=O)C(c2ccc(Br)cc2)=C1	n
CCCN(C(=O)c1cc2cc3ccc(C)cc3nc2o1)c1cccc(C)c1	n
CN1CCN(c2ncnc3sc(-c4ccccc4)cc23)CC1	50
CCN(CC)CCCNc1nc2cc(OC)c(OC)cc2c2nc(-c3ccccc3)nn12	34
CCN(CC)c1ccc(C(=O)OCC(=O)Nc2ccc(F)cc2F)cc1	n
Cc1csc2nc(CSc3ccc(Cl)cc3)c(Br)n12	n
CCOC(=O)c1c(C)oc2c1c(CN1CCN(C)CC1)c(O)c1ccccc12	n
CN(C)C(=O)n1nc2c3c(cccc31)C(=O)c1ccccc1-2	n
COc1ccc(C(CC(=O)c2ccco2)Sc2cccc3cccnc23)cc1OC (configuration not stated)	n
O=C(O)CCNc1ccccc1C(=O)O	n
CCSC1=NCCN1S(=O)(=O)c1ccccc1	n
COc1ncnc2sc(-c3ccccc3)cc12	n
CCN1CCN(c2ccc(NC(=O)c3cccc(Br)c3)cc2)CC1	n
O=C(NCCCN1CCCCC1)c1ccc2c(c1)sc1nc(-c3ccccc3)cn12	58
COC(CNC(=O)c1cc(Sc2nnc(C)s2)nc2ccccc12)OC	n
Cc1nc2ccccc2c2oc(C(=O)NCCN(C)C3CCCCC3)cc12	46
O=c1ccn(-c2ccc(F)cc2)nc1-c1ccn[nH]1	n
CN(C)/C=N/C(=S)N1CCOCC1	n
CCn1c2ccccc2c2cc(C=Nc3cccc(C#N)c3)ccc21	77
COc1ccc2cc3cc(C(=O)NCCCN4CCCCCC4)sc3nc2c1	40
CC1CC(C)CN(C(=O)c2ccc(-n3c(=S)[nH]c4ccccc4c3=O)cc2)C1 (configuration not stated)	n
CC1CCc2[nH]c3ccc(C(=O)O)cc3c2C1 (configuration not stated)	n
SMILES	Vaccinia pol inh
Cc1cc2c(cc1S(=O)(=O)NC1CCCCC1)OCCN2C	n
Cc1cccc(NC(=O)c2ccc(-n3nc(C)cc3C)cc2)c1	n
NNC(=O)C12CCCC(CCC1)C2	n
Cc1nc2c(o1)N(c1ccccc1)C(N)=C(C#N)C2c1ccc(OC(C)C)cc1 (configuration not stated)	n
O=C1CC(c2ccccc2)c2c(ccc3ccccc23)N1 (configuration not stated)	84
O=C1c2ccccc2C(=O)N1c1nccs1	n
COc1ccc2nc(N(CCN(C)C)C(=O)c3cccs3)sc2c1	n
CC(C)C1Nc2ccc(C(=O)O)cc2C2C=CCC21 (configuration not stated)	78
CCC(NC(=O)c1ccccc1NC(=O)c1ccccc1)C(=O)N1CCCC1 (configuration not stated)	n
O=S(=O)(NCc1nc(-c2ccccc2)no1)c1ccccc1	n
Cc1cc(/C=C2\CCC(C3CCCC3)C2=O)c(C)n1-c1ccccc1 (configuration not stated)	n
COc1ccc2nc(Nc3ccccc3)sc2c1	n
CCOC(CNc1nc(C)nc2sc3c(c12)CCCC3)OCC	n
Cc1ccc(NC(=O)Cc2c[nH]c3ccccc23)cc1	n
N#CC(c1cccc(C(F)(F)F)c1)N1CCOCC1 (configuration not stated)	n
O=C(O)CN1C(=O)S/C(=C\c2ccc(Br)cc2)C1=O	n
O=S(=O)(c1ccc(F)cc1)N1CCN=C1SCc1ccc(F)cc1	n
COC(=O)c1ccc2c(c1)NC(=O)C1CCCN21 (configuration not stated)	n
Cc1nnc(N2C(=N)S/C(=C\c3ccccc3Cl)C2=O)s1	n
COc1cc2cc(=O)[nH]c(C)c2cc1OC	n
Nc1c(C(=O)Nc2ccc(Cl)cc2)oc2ccccc12	n
N#CSCC(=O)c1cccs1	61
CC1CCN(CC(O)Cn2c3ccccc3c3ccccc32)CC1 (configuration not stated)	n
CCn1c2ccccc2c2cc(C=Nc3ccc(Cl)cc3)ccc21	n
COc1ccc2cc3cc(C(=O)NCCN4CCN(c5ccccc5F)CC4)sc3nc2c1	n
SMILES	Vaccinia pol inh
CN(C)c1ccc(C2=NCCCN2)c(SCc2cccc(C(F)(F)F)c2)c1	n
Brc1ccccc1[C@@H]1Nc2ccccc2[C@@H]2C=CC[C@@H]21	n
COc1ccc(C(=O)COC(=O)/C=C/c2cccc(C(F)(F)F)c2)cc1	n
O=C(O)c1ccc(C2Nc3ccccc3C3C=CCC32)cc1 (configuration not stated)	10
CCC(C)NC(=O)c1nn2c(c1Cl)NC(c1ccc(OC)cc1)CC2C(F)(F)F (configuration not stated)	n
Cc1cccc(N(C)C(=O)c2ccc3c(=O)n4c(nc3c2)CCCCC4)c1	n
CCc1ccc(/C=C2\Sc3ccccc3N(CC(=O)O)C2=O)cc1	66
CCN1CCCC1CNC(=O)c1ccc2c(c1)sc1nc(-c3cccc(OC)c3)cn12 (configuration not stated)	47
COc1ccc(-c2noc(CN(C(=O)Nc3cccc(Cl)c3)C3CCCCC3)n2)cc1OC	n
CC1c2[nH]c3ccccc3c2CCN1C(=S)Nc1ccccc1 (configuration not stated)	n
